# Measurements taken from PubChem BioAssay (NCATS).
# Results filed as inconclusive are left out. A call without a number means that no potency is given here. Calls of active or inactive are those of the source. The call rests on the fitted dose curve; in most records, active means well fitted inhibition curve with a large enough effect; inconclusive means small, poorly fitted or top-dose-only effect; inactive means flat fitted curve, though single readings scatter.
# Experiments:
# [1] = biological target: Voltage-gated inwardly rectifying potassium channel KCNH2 (Homo sapiens) (UniProt Q12809); assay: qHTS Assay for Small Molecule Inhibitors of the Human hERG Channel Activity (AID 588834);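 further: lower thallium flux fluorescence means stronger hERG block; nearly all actives have a fitted effect of over 50% in size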; further: potency means the concentration at half of the fitted maximal effect
# Summary of the method: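 Thallium-flux (FluxOR) read-out on FDSS: fluorescence read 10 s before and 2 min after stimulation buffer. hERG-BacMam-transduced U2OS cells, compound exposure about 10 min. AC50 by standard Hill equation.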
# [2] = biological target: Luciferin 4-monooxygenase (Photinus pyralis) (UniProt P08659); assay: Biochemical firefly luciferase enzyme assay for NPC (AID 624030);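 further: purified P. pyralis luciferase at 10 nM with luciferin and ATP substrate; series mostly up to about 59 µM; nearly all actives have a fitted effect of over 70% in size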
# Summary of the method: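 Counter-screen for direct inhibition of the luciferase enzyme by approved-drug library compounds, run at 10 nM enzyme in 50 mM Tris acetate (final). Luminescence was read within 5 min of enzyme-buffer addition and normalized to PTC124 versus DMSO (0%).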
# Sequence of Voltage-gated inwardly rectifying potassium channel KCNH2 (Homo sapiens) (Q12809 whole entry, looked up): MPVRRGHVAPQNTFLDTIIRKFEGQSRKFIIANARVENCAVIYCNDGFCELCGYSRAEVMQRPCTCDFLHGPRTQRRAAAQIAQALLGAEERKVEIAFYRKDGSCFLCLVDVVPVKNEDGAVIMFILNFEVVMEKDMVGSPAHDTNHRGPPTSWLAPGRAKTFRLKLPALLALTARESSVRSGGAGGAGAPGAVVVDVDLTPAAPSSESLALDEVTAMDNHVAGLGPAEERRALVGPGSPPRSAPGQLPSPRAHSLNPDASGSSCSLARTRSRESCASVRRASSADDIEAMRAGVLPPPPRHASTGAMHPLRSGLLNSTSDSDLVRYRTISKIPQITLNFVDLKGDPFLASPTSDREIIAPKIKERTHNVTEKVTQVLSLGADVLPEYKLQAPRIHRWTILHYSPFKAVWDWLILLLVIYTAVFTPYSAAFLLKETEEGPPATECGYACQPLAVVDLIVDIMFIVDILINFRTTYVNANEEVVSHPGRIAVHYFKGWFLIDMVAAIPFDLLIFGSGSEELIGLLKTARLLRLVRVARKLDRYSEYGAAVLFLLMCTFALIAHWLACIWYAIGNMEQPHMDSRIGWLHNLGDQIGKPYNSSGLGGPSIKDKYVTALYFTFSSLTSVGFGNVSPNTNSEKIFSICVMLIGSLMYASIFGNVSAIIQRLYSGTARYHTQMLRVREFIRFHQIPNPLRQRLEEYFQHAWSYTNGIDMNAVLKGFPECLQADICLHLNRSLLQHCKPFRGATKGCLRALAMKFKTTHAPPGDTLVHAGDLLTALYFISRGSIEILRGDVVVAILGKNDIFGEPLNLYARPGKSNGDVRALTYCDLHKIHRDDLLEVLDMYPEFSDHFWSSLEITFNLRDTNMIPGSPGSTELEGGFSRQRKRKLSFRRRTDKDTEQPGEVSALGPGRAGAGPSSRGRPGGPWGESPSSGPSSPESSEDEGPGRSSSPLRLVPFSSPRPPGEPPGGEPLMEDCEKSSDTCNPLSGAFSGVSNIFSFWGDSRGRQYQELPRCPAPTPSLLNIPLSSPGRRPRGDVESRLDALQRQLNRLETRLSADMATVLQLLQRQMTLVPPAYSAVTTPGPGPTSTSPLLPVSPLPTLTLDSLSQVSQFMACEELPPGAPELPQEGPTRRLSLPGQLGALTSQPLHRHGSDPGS
# Sequence of Luciferin 4-monooxygenase (Photinus pyralis) (P08659 whole entry, looked up): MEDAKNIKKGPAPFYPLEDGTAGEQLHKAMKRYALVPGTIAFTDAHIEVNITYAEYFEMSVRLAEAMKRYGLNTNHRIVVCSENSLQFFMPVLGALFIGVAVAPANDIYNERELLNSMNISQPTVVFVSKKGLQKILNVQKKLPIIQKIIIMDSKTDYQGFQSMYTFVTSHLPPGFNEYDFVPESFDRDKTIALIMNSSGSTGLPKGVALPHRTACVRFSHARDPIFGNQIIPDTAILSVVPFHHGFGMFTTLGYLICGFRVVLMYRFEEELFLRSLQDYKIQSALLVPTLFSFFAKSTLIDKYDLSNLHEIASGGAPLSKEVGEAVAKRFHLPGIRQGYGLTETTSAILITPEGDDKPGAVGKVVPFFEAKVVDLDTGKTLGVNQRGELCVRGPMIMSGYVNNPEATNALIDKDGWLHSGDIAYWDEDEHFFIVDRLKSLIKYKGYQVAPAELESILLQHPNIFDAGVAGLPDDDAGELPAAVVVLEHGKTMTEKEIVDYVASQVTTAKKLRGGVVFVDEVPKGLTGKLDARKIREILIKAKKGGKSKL
SMILES,Potency [1],Potency [2]
CC(=O)OCC(=O)[C@@]1(OC(C)=O)[C@@H](C)C[C@H]2[C@@H]3C[C@H](F)C4=CC(=O)C=C[C@]4(C)[C@@]3(F)[C@@H](O)C[C@@]21C,inactive,inactive
C[C@@H]1CN(CCCn2c3ccccc3c3ccccc32)C[C@H](C)N1,10 µM (active),inactive
CCN(CC)C(=O)N1CCN(C)CC1,inactive,inactive
Cc1c(C(C)C)c(=O)n(-c2ccccc2)n1C,inactive,inactive
N[C@@H](Cc1cnc[nH]1)C(=O)O,inactive,inactive
NC(CS)C(=O)O (stereo not drawn),inactive,inactive
Cc1ccc(O)c2ncccc12,inactive,inactive
Cc1c(C)n(CCN(C)C)c2ccc(C(=O)OCCN(C)C)cc12,inactive,inactive
CCOC(=O)c1cccc(N)c1,inactive,inactive
CCCCCCCCCCCCCCCC[N+](C)(C)CCN(Cc1ccc(OC)cc1)c1ncccn1,1.41 µM (active),inactive
CN1CCC[C@@H]1c1cccnc1,inactive,inactive
O=C1OC2(c3ccc(O)cc3Oc3cc(O)ccc32)c2ccccc21,0.631 µM (active),inactive
c1ccc(OCc2ccc(CCCN3CCOCC3)cc2)cc1,12.6 µM (active),inactive
O=C(CCN1CCC(c2ccccc2)C1)c1ccc2c(c1)OCCO2 (stereo not drawn),15.8 µM (active),inactive
N[C@H](Cc1c[nH]c2ccccc12)C(=O)O,inactive,inactive
Cc1cccn2c(=O)c(-c3nnn[nH]3)cnc12,inactive,inactive
CCN1CCCC1=O,inactive,inactive
CC1=C(C(=O)OC(C)C)C(c2cccc([N+](=O)[O-])c2)C(C(=O)OC2CN(C(c3ccccc3)c3ccccc3)C2)=C(N)N1 (stereo not drawn),inactive,inactive
C1CCc2nnnn2CC1,inactive,inactive
O=C1CCC(c2ccc(-n3ccnc3)cc2)=NN1,inactive,inactive
CCC(C(=O)OCCN(CC)CC)c1ccccc1 (stereo not drawn),inactive,inactive
CN(C)CCCOc1nn(Cc2ccccc2)c2ccccc12,5.01 µM (active),inactive
COc1c(C)c2c(c(O)c1C/C=C(\C)CCC(=O)O)C(=O)OC2,inactive,inactive
c1ccc(CNCCNCc2ccccc2)cc1,inactive,inactive
